Source: PubChem BioAssay (NCI)
This is part of a sample that, as a whole, favours compounds with a hit. Of some 83,000 tested, about 20% had one in any assay.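 Testing used 96-well plates and a 48-hour single-concentration exposure. Example: -40 means 40% of the starting cells died.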 Values without a mark were called inactive. Active and inactive are the calls of the source. Rule for the calls: active = growth percent below 10; inactive = the rest.

How the values were obtained:
Assay in all cases: NCI-60 one-dose screen, 48 h (100 = growth as untreated, 0 = no growth, -100 = all killed)
Settings in all cases: 10 µM unless noted
SK-MEL-2 melanoma = test system: SK-MEL-2 melanoma
EKVX NSCLC = test system: EKVX NSCLC
SN12C renal = test system: SN12C renal
UO-31 renal = test system: UO-31 renal
ACHN renal = test system: ACHN renal
CAKI-1 renal = test system: CAKI-1 renal
A498 renal = test system: A498 renal
CCRF-CEM leukemia = test system: CCRF-CEM leukemia
RPMI-8226 leukemia = test system: RPMI-8226 leukemia
OVCAR-8 ovarian = test system: OVCAR-8 ovarian
OVCAR-5 ovarian = test system: OVCAR-5 ovarian
OVCAR-4 ovarian = test system: OVCAR-4 ovarian
SK-OV-3 ovarian = test system: SK-OV-3 ovarian
OVCAR-3 ovarian = test system: OVCAR-3 ovarian
HS 578T breast = test system: HS 578T breast
NCI/ADR-RES ovarian = test system: NCI/ADR-RES ovarian
MOLT-4 leukemia = test system: MOLT-4 leukemia
SR leukemia = test system: SR leukemia
IGROV1 ovarian = test system: IGROV1 ovarian
TK-10 renal = test system: TK-10 renal

SMILES | growth (SK-MEL-2 melanoma) [%] | growth (EKVX NSCLC) [%] | growth (SN12C renal) | growth (UO-31 renal) | growth (ACHN renal) | growth (CAKI-1 renal) | growth (A498 renal) [%] | growth (CCRF-CEM leukemia) | growth (RPMI-8226 leukemia) | growth (OVCAR-8 ovarian) [%] | growth (OVCAR-5 ovarian) [%] | growth (OVCAR-4 ovarian) | growth (SK-OV-3 ovarian) [%] | growth (OVCAR-3 ovarian) [%] | growth (HS 578T breast) [%] | growth (NCI/ADR-RES ovarian) | growth (MOLT-4 leukemia) | growth (SR leukemia) | growth (IGROV1 ovarian) | growth (TK-10 renal) [%]
Nc1cccc2cccc([N+](=O)[O-])c12 | 98.3 | 120 | 107% | 74.7% | 116% | 107% | 104 | 102% | 98.5% | 108 | 113 | 94.8% | 103 | 124 | 103 | 103% |  |  |  | 
COC(=O)C(=[N+]=[N-])C(=O)c1ccc([N+](=O)[O-])o1 | 95.5 | 111 | 90.9% | 89.7% | 67.1% | 104% | 69.1 | 83.9% | 78.8% | 82 | 110 | 106% | 97.2 | 88.3 | 90.3 | 93.1% | 93.6% | 58.4% | 97.6% | 
N#CC(I)CS(=O)(=O)c1ccccc1 (configuration not stated) | 91.6 | 103 | 93.4% | 77.2% | 36.7% | 55.4% | 121 | 3.27% (active) | 101% | 91.5 | 106 | 95.4% | 102 | 76.4 | 114 | 97.4% | 88.9% | 109% | 69.3% | 
O=C1C=CC(=O)c2c(O)c(CO)c(CO)c(O)c21 | 119 | 105 | 101% | 75.5% | 95.3% | 93.4% | 120 | 78.5% | 18.2% |  | 84.8 | 64.9% | 109 | 98.3 | 113 | 97.2% | 86.6% | 83.3% | 52.7% | 
CCOC(=O)c1c(C)[nH]c2ccc(O)cc12 | 97.9 | 98.3 | 98.9% | 72.3% | 110% | 97.8% | 111 | 77.5% | 89.5% | 97.6 | 130 | 107% | 99.2 | 105 | 92 | 101% | 105% | 101% |  | 
O=C(Cc1ccccc1)C(F)(F)F | 107 | 99.1 | 103% | 93.7% | 106% | 89.8% | 102 | 98.4% | 106% | 103 | 99.5 | 106% | 101 | 101 | 111 | 104% | 82.7% | 94.7% | 101% | 
COc1cc(NCc2ccc3nc(N)nc(N)c3c2C)cc(OC)c1OC (tested in a mixture with another compound) | 61.8 | 55.8 | 44.7% | 34.9% | 23.8% | 25.4% | 32.9 | 19.9% | 41.7% |  | 36.9 |  | 58 | 55.3 | 44.1 | 32.2% | 20.6% | 31.7% | -10.2% (active) | 
O=C1C=Cc2ccccc2/C1=C/c1nc(-c2ccccc2)oc1O | 99.1 | 78.7 | 94.8% | 65.5% | 81.9% | 86.8% | 113 | 110% | 104% | 94.7 | 97.2 | 85.2% | 86.6 | 91.6 | 102 | 85.7% | 96.5% | 91.1% | 71.8% | 
CC/C(=C(/CC)c1ccc(O)cc1)c1ccc(O)cc1 | 54.6 | 64.7 | 76% | 73.2% | 67.8% | 45.8% | 81.4 | 48.8% | 61.7% | 80.1 | 89.4 | 76.8% | 38.4 |  | 63 | 40.8% | 39.9% | 21.1% | 82.4% | 
NC(=S)N/N=C\c1nccc2c(N)cccc12 | 39.3 | 34.5 | 8.66% (active) | -8.44% (active) | -7.84% (active) | -23.9% (active) | 12.2 | 8.4% (active) | 15.5% | 15.8 | 48 | 40.7% | 16.6 | 42.6 | 57.6 | 10.8% | 3.28% (active) |  | 10.9% | 
COC1CC(C)C(OC)c2cc(O)cc(c2O)NC(=O)/C(C)=C/C=C\C(C)C(OC(N)=O)/C(C)=C\C(C)C1OC (configuration not stated) | 39.4 | 41 | 30.3% | -70.9% (active) | 28.5% | 54.2% |  | -30.7% (active) | 1.65% (active) |  | 27.2 | -39.9% (active) | 16.1 | 20.2 |  | -67.2% (active) | -23.4% (active) | -5.85% (active) | -0.486% (active) | 
COc1ccc2c(c1)c(CC(=O)O)c(C)n2C(=O)c1ccc(Cl)cc1 | 106 | 95.9 | 97.4% | 65.6% | 95.3% | 88.1% | 81.9 | 89.7% | 83.8% | 104 | 105 | 102% | 119 |  | 97.8 | 98% | 113% | 106% | 99% | 
O=C1C=CC(=O)N1c1ccc(O)cc1 | 107 | 109 | 104% | 98.5% | 94.3% | 107% | 104 | 81% | 91.9% | 109 | 105 | 103% | 106 | 119 | 118 | 106% | 104% | 91.7% |  | 
COc1cc(/C=C/c2ccnc3ccccc23)cc(OC)c1OC | 12.2 | 55.3 | 31% | 37% | 54.7% | 24.3% | 18 | 43.5% | 60.6% | 42.5 | 50.5 | 54.6% | 30.1 | 16.4 | 24.4 | -25.5% (active) | 14.9% | 7.06% (active) | 59.1% | 
Cc1c(O)ccc(SC#N)c1C | 103 | 121 | 95.3% |  | 103% | 98.5% | 127 | 30.7% | 96.6% | 102 | 97.3 | 107% | 108 | 90.8 | 124 | 106% | 97.5% | 105% | 110% | 107
O=C(Cc1nc2cc(Cl)c(Cl)cc2nc1CC(=O)c1cccnc1)c1cccnc1 | 113 | 54 | 75% |  | 60.9% | 72.5% | 133 | 31.4% | 45.1% | 77.6 | 103 | 83.9% | 94.7 | 78.5 | 76 | 76.4% | 38.8% |  | 73.6% | 141
CC1(C)OCC(COC(c2ccccc2)(c2ccccc2)c2ccccc2)O1 (configuration not stated) | 83.3 |  | 102% | 85.7% | 97.6% | 89.1% | 57.2 | 102% | 105% | 98.4 | 98.1 | 96% | 112 | 102 | 103 | 103% | 93.1% | 93.6% | 108% | 88.5
O=[N+]([O-])/C(=C/c1ccccc1)c1ccccc1 | 107 |  | 103% | 84.4% | 101% | 106% | 107 | 97.5% | 108% | 105 | 103 | 99% | 100 | 109 | 110 | 106% | 99% | 88.5% | 104% | 89.5
